Results as given in PubChem BioAssay (NCI).
About 83,000 compounds went through this panel and 20% of them were active in at least one assay; those are over-represented in the sample as a whole.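 The endpoint reported here, percent growth, reads 100 for growth as untreated, 0 for no net growth and -100 for all cells dead.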 Unmarked numbers belong to inactive results. Activity calls are given as the source filed them. The calls were made as follows: active = growth percent below 10; inactive = the rest.

Columns and labels:
Test in all cases: NCI-60 one-dose screen, 48 h (100 = growth as untreated, 0 = no growth, -100 = all killed)
Conditions in all cases: 10 µM unless noted
[1] = tested on: HCT-15 colon
[2] = tested on: HT29 colon
[3] = tested on: SNB-75 CNS
[4] = tested on: SNB-19 CNS
[5] = tested on: U251 CNS
[6] = tested on: PC-3 prostate
[7] = tested on: SK-MEL-5 melanoma
[8] = tested on: UACC-62 melanoma
[9] = tested on: LOX IMVI melanoma
[10] = tested on: SK-MEL-28 melanoma

Structure (SMILES) | growth [1] | growth [2] | growth [3] | growth [4] | growth [5] | growth [6] | growth [7] | growth [8] | growth [9] | growth [10]
CC1(C)CC[C@]2(c3nnc(-c4ccncc4)o3)CC[C@]3(C)C(=CC[C@@H]4[C@@]5(C)CCC(=O)C(C)(C)[C@@H]5CC[C@]43C)[C@@H]2C1 | 71.8% | 77.5% | 88.7% | 78.7% | 76.9% | 47.5% | 74.3% | 67.3% | 72.2% | 83.5%
O=C1C(=O)c2c(nc3ccc(C(F)(F)F)cn23)-c2ccccc21 | -67.4% (active) | -9.93% (active) | -97% (active) | -84.4% (active) | -96% (active) | -85% (active) | -99.2% (active) | -82.4% (active) | -65.4% (active) | -84.3% (active)
C#Cc1ccccc1NC(=O)c1sc2nc3c(cc2c1N)CCCCCC3 | 70.2% | 36.3% | 39.2% | 76.5% | 23.4% | 77.4% | 89.6% | 91.8% | 22.8% | 91.1%
COc1ccc2c(c1)OC13Oc4cc(OC)ccc4C=C1CCCCC3=C2 | 92.6% | 71.5% | 89.8% | 106% | 89.7% | 69.6% | 91.5% | 89.4% | 99.8% | 111%
O=C1C(Cl)=C(Nc2ccc3c(c2NC2=C(Cl)C(=O)c4ccccc4C2=O)C(=O)c2ccccc2C3=O)C(=O)c2ccccc21 | 15.6% | 5.49% (active) | -15.1% (active) | 29.1% | 14.3% | 11% | -95.5% (active) | -62.6% (active) | 3.18% (active) | 47.1%
O=C(O)CCNC1CCCCC1 | 99.4% | 106% | 90.3% | 91.2% | 94.2% | 94.8% | 108% | 100% | 94.1% | 100%
O=c1cc(/C=N\Nc2nc(-c3ccc(Cl)cc3Cl)cs2)c2cc(Cl)ccc2o1 | 90.7% | 99.3% | 80.6% | 106% | 101% | 80.1% | 86.3% | 80.6% | 89.8% | 90.6%
COc1ccc(/C=C(/C(=O)N2CCCC2)c2cc(OC)c(OC)c(OC)c2)cc1 | 39.6% | 11.6% | 32% | 46.8% | 25.1% | 26.3% | 15% | 44.1% | 54.2% | 73.9%
Cn1cc(-c2ccc3c(c2)ncn3-c2ccc(CC(=O)Nc3cc(C(C)(C)C)on3)cc2)cn1 | 16.1% | 27.1% | -20.6% (active) | 58.5% | 31.3% | 43.5% | 48.2% | 35.4% | 12.6% | 48.5%
C=C(C)[C@@H]1CC[C@]2(C(=O)O)CC[C@]3(C)[C@H](CC[C@@H]4[C@@]5(C)C[C@@H](CC#Cc6ccccc6C)C(=O)C(C)(C)[C@@H]5CC[C@]43C)[C@@H]12 | 20.9% | 22.3% | 58.1% | 40% | 25.4% | 31.4% | 28.2% | 41.4% | 43.6% | 42.9%
COc1cc(NC(=O)Nc2cnc(Nc3ccc(N4CCOCC4)cc3)nc2Oc2ccc(F)cc2)cc(OC)c1 | 104% | 86.9% | 100% | 96% | 78.8% | 83% | 80.6% | 106% | 91% | 106%
c1ccc(Sc2ncccn2)nc1 | 102% | 101% | 72.5% | 89.9% | 104% | 97.9% | 102% | 93.6% | 92.6% | 109%
C=C1C(=O)O[C@H]2[C@H]1CC/C(COC(=O)c1cccnc1N)=C\CC[C@@]1(C)O[C@@H]21 | 0.999% (active) | -10.4% (active) | 66% | 25.7% | 28.8% | 24.8% | 15.3% | 33% | 7.48% (active) | 19.6%
